Hits are enriched below; roughly 18% of the tested compounds scored in any of these assays.
IL-1B inflam inh = blocks inflammasome-driven IL-1 beta release | 360,000 tested, 4.7% active | AID 743279 | THP-1 LPS/ATP IL-1B secretion, AlphaLISA, 16 h; hits give low values | activity change, % at 57.5 µM; in the data active = activity change below about -50%; inconclusive = mostly about -30% to -49%
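Secreted IL-1B measured by AlphaLISA bead assay after 16 h compound exposure of THP-1 cells; compounds (final up to 57.5 uM) added 1 h before LPS (250 ng/mL) and ATP (1.25 mM) stimulation; lower signal means less secretion.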
DT40 TDP1 CPT = growth inhibition of DT40 Tdp1-/-;hTDP1 cells with camptothecin (screen for TDP1 inhibitors); chicken DT40 Tdp1-/-;hTDP1 cells + 20 nM CPT, ATP luminescence, 48 h; Potency, µM (series often up to 46.2 µM), for inactives: at the top dose activity change, negative = growth inhibition, actives largely listed as inhibitors; 420,000 tested, 12% active; AID 686979; also: potency is read from the fitted curve at half-maximal effect; nearly all actives have a fitted effect of over 55% in size
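Chicken DT40 Tdp1-/- cells complemented with human TDP1, 400 cells/well, exposed to compounds plus 20 nM camptothecin for at least 48 h at 37 C; viability read as ATP content by CellTiter-Glo luminescence.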
Six1-Eya2 inh = Six1/Eya2 interaction inhibition | Q15475+O00167 | AlphaScreen GST-Six1/His-Eya2 binding, biochemical; hits give low values | activity change, % (concentration not given with the values) | 360,000 tested, 0.56% active | AID 651725; in the data active = activity change below about -65%; inconclusive = mostly about -30% to -63%
Target sequence (O00167 whole entry, looked up): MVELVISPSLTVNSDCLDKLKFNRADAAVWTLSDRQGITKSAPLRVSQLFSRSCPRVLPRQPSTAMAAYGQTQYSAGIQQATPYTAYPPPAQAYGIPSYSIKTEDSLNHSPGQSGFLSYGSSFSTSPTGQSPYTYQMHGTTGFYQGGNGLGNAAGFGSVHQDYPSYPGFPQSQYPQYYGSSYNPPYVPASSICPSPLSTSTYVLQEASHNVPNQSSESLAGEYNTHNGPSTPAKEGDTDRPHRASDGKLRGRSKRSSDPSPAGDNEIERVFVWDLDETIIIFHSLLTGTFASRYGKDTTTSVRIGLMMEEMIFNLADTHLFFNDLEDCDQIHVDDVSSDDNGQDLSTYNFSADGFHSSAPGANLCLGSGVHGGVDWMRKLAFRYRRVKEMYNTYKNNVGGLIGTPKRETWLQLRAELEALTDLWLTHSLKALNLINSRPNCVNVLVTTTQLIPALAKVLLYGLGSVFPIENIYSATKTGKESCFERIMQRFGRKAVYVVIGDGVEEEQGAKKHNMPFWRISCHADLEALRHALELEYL
Target sequence (Q15475 whole entry, looked up): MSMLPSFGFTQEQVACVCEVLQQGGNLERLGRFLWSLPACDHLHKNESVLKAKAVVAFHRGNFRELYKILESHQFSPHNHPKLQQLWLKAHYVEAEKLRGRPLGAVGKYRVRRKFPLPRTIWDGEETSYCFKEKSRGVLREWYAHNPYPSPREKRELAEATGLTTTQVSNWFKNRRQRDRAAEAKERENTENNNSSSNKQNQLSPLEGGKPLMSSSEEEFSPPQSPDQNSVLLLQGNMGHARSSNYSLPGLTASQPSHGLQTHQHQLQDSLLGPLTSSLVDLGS
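Compounds are tested against tagged Six1 and Eya2 proteins bridged by glutathione donor and nickel acceptor beads; after a one-hour incubation at 37 °C without light, AlphaScreen emission is recorded.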
CtBP-E1A inh = CtBP/E1A binding inhibition; AlphaScreen GST-E1A/His-CtBP binding, 1536-well; hits give low values; activity change, % (test concentration not listed); AID 651724; 340,000 tested, 0.49% active; in the data active = activity change below about -65%; inconclusive = mostly about -30% to -63%
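Homogeneous bead-based format: GST-tagged E1A captured on glutathione donor beads, His-tagged CtBP on nickel acceptor beads; compounds precede bead addition by 2 h at 37 °C.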
DT40 TDP1 no CPT = qHTS for Inhibitors of human tyrosyl-DNA phosphodiesterase 1 (TDP1): qHTS in cells in absence of CPT. 420,000 tested, 15% active. Potency, µM (top dose mostly 46.2 µM), for the others: at the top dose activity change, negative = growth inhibition, actives largely listed as inhibitors. DT40 Tdp1-/- hTDP1 cells, no CPT, ATP luminescence, 48 h; also: potency is read from the fitted curve at half-maximal effect; nearly all actives have a fitted effect of over 55% in size
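No-CPT arm: Tdp1-/-;hTDP1 DT40 cells (400/well) plus compounds, incubated ≥48 hr at 37 °C. Readout CellTiter-Glo luminescence.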
TDP1 block = inhibitors of human tyrosyl-DNA phosphodiesterase TDP1; recombinant TDP1, AlphaScreen DNA substrate cleavage; Potency, µM (doses to about 130 µM), for the others: at the top dose activity change, negative = inhibition, hits mostly inhibitors; Q9NUW8; AID 485290; 350,000 tested, 0.28% active; also: potency is read from the fitted curve at half-maximal effect; nearly all actives have a fitted effect of over 40% in size
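Steps: enzyme plus compound, 15 min RT; add biotin/phosphotyrosine-FITC oligonucleotide (15 nM final), react 5 min; add donor/acceptor beads (10 ug/ml final), 10 min; read AlphaScreen. Tdp1 at 1 nM final.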
* = called active by the depositor; i = inactive; ? = inconclusive; / = no result given; [ ] = another dose, or the depositor's remark. Unless noted, calls follow the shape of the dose curve; as a rule, active = well fitted curve in the direction sought with a large enough effect; inconclusive = small, poorly fitted or top-dose-only effect, or another doubt; inactive = no such curve, though single readings can be large; an effect the other way counts as inactive or inconclusive. % is scaled to controls: 0 for no effect and ±100 for the full control effect.

SMILES	IL-1B inflam inh	DT40 TDP1 CPT	Six1-Eya2 inh	CtBP-E1A inh	DT40 TDP1 no CPT	TDP1 block
C=CCOc1c(OC)cc(/C=N/Nc2cccc(C(=O)O)c2)c(Br)c1Br	0	16µM*	-6	-19	16µM*	3%
Cc1oc(-c2ccc(F)cc2)nc1CN(Cc1ccccn1)CC1CCCO1 (stereo not given)	21	?	-16	2	29µM*	6%
Cc1ccc(NC(=O)C(c2ccccc2)N2CCN(CC(=O)NC3CC3)CC2)cc1Cl (stereo not given)	-21	?	2	1	?	1%
COc1ccc(/C=N/NC(=O)c2c(-c3ccccc3)noc2C)cc1	0	1%	1	-2	-1%	5%
Nc1cccc(-c2nc3ccc(C(=O)c4ccccc4)cc3[nH]2)c1	49	0.73µM*	-5	/	0.82µM*	/
FC(F)(F)c1ccc2c(c1)n(Cc1ccccc1)c1[n+]2CCCCC1	-3	?	-11	-1	?	2%
COc1ncnc2c1ncn2CCCN1CCN(Cc2cccc3ccccc23)CC1	-4	?	-13	-17	23µM*	/
CCOC(=O)N1CCN(C(=O)CSc2nnc(-c3cccc(OC)c3)o2)CC1	5	16µM*	-6	3	23µM*	4%
Cc1nn(C)cc1CNC(=O)c1cccc(Br)c1	0	-10%	7	-1	4%	4%[56.1 µM]
Cc1ccc2c(C)c(C(=O)N3CCCCC3CO)oc2c1C (stereo not given)	-1	18µM*	2	2	13µM*	4%
N#CC1=C(N)OC2=C(CC/C2=C\c2ccccc2Cl)C1c1ccccc1Cl (stereo not given)	-68*	?	-1	/	21µM*	3%
CCN(CC)CCNC(=O)C1CCCN(c2nnc(C)c3c(C)n(-c4ccc(Cl)cc4)nc23)C1 (stereo not given)	/	?	/	/	?	3%
CCOC(=O)C1CCN(C2=NC(=O)/C(=C/c3ccc(Cl)cc3)S2)CC1	-50*	?	1	2	-10%	/
Cc1ccc(C(C)n2cc(C(=O)NCc3cccnc3)nn2)cc1 (stereo not given)	11	-29%	10	3	-26%	2%
COc1ccc2cc(C(=O)N(C)Cc3ccccc3)[nH]c2c1	0	-16%	2	1	8%	/
CCS(=O)(=O)N1CCC(C(=O)NCCc2ccc(C)cc2)CC1	14	0%	-1	11	-4%	-2%
COCCOC(=O)c1[nH]c2c(c1C)C(=O)CC(c1cc(OC)c(OC)c(OC)c1)C2 (stereo not given)	-21	3.7µM*	-10	-2	2.9µM*	/
O=C(N/N=C/C(Br)=C/c1ccccc1)C1CC1	-76*	8.2µM*	-1	7	13µM*	5%
CCOc1ccc(NC(=S)N(CCN2CCOCC2)Cc2cc3cc4c(cc3[nH]c2=O)OCCO4)cc1	-53*	?	-24	-27	-11%	9%
N#Cc1c2c(c(NCCOCCO)n3c1nc1ccccc13)CCCC2	-5	5%	-12	15	-29%	4%
COc1ccc(-c2noc(CN(C)CCC3CCCCO3)n2)cc1 (stereo not given)	7	-7%	18	1	?	0%
COc1cc2ccccc2cc1C(=O)Nc1ccc2oc(-c3ccccc3)nc2c1	/	16µM*	/	/	16µM*	5%[12.3 µM]
CCOC(=O)c1ccc(NC(=S)NCc2ccccc2)cc1	-8	-21%	2	-3	?	/
CCCCN(C(=O)CSc1nnc(-c2ccc(OC)cc2)n1C(C)C)c1c(N)n(Cc2ccccc2)c(=O)[nH]c1=O	?	-20%	-1	/	?	/
Cc1nn(C)c(C)c1C1C(C#N)=C(N)Oc2n[nH]c(C)c21 (stereo not given)	0	7%	5	3	-5%	5%
COc1ccccc1-c1noc(CSc2nnc(Cc3ccccc3)n2-c2ccc(C)c(C)c2)n1	/	16µM*	/	/	23µM*	5%
COc1ccccc1-c1nc(SCC(=O)Nc2ccccc2)n[nH]1	0	-24%	-1	0	-20%	2%
